The source of these data is PubChem BioAssay (NCATS).

The structures appear in SMILES notation. Where “and” joins values, the source holds several entries; their conditions need not be identical. Equal values may be shown once. Results filed as inconclusive are left out. Entries that show only a call come without a potency. Some structures have more than one record in an assay (separate samples or runs), and their calls can disagree. Calls of active or inactive are those of the source. The call rests on the fitted dose curve; in most records, active means well fitted inhibition curve with a large enough effect in the repeat runs; inconclusive means weak or mixed curves; inactive means no such curve, though single readings can be large or run the other way.
Potency means the concentration at half of the fitted maximal effect.

Cytochrome P450 2C9 (Homo sapiens), sequence (P11712 whole entry, looked up): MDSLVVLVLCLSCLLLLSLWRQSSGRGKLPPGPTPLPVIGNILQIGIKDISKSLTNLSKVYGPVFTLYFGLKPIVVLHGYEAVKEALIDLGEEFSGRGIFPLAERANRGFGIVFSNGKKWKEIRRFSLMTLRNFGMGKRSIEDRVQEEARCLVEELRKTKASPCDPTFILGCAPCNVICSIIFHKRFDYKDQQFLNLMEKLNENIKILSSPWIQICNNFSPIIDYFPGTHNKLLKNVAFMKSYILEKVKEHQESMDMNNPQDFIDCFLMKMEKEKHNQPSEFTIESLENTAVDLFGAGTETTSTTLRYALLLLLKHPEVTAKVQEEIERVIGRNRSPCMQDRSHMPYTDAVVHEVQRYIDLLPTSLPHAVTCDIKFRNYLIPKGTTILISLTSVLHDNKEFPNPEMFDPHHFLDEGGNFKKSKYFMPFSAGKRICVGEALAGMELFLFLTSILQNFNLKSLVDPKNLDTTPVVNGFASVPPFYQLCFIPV

The target in the assay is Cytochrome P450 2C9 (Homo sapiens) (UniProt P11712). In words: Cytochrome P450 family 2 subfamily C member 9 (CYP2C9) small molecule antagonists: luciferase biochemical (cell-free) qHTS assay (AID 1645842). Further: nearly all actives have a fitted effect of over 55% in size. The settings on record: P450-Glo CYP2C9 enzyme assay, luciferin luminescence; series mostly up to 57.4 µM. As for the experimental part:
National Center for Advancing Translational Sciences [NCATS] Assay Overview: Cytochrome P450 (CYP) enzymes are membrane-bound hemeproteins that play a key role in metabolism of drugs and xenobiotics. Assaying the effect of chemicals on CYP isozymes is useful to minimize the adverse drug reactions and toxicities in drug development process. Chemical compounds were tested for their effect on CYP enzyme activities by using P450-Glo (TM) screening systems (Promega Corporation, Madison, WI). These systems provide a luminescent method containing proluciferin substrates and are converted to luciferin products by CYP isozymes. The luciferin products formed are detected with a luciferin detection reagent, and the amount of light produced is proportional to CYP activity. P450-Glo (TM) CYP2C9 screening system (Catalog. No. V9790) was used to detect the compounds that interfere in CYP2C9 activity.
Assay Protocol Summary: Two ul of enzyme-substrate mix supplemented with 0.4% Bovine Serum Albumin was dispensed into medium binding white/solid 1536-well plates (Greiner Bio-One North America Inc., Monroe, NC) using a Flying Reagent Dispenser (FRD, Aurora Discovery, San Diego, CA). […] The assay plates were incubated at room temperature for 10 min. Then 2 ul of NADPH regeneration solution was added to each well of the assay plates using an FRD and incubated at 37C for 1 h. The reaction was stopped by adding 4 ul of detection reagent using an FRD and after 20 min incubation at room temperature, the luminescence signal was measured using a ViewLux plate reader (Perkin Elmer, Shelton, CT). Data were expressed as relative luminescence units.
Background: Quantitative high-throughput screening tests each substance at several concentrations.
Consider `CCCCC(CC)COC(=O)CC(C(=O)OCC(CC)CCCC)S(=O)(=O)O` (stereo not given), for which the Potency entry is “inactive”. With `CCOC(=O)N1CCC(NCCNC(=O)c2ccccc2C)CC1`, the Potency result was “inactive”.

For the compound `CC(=O)c1cnc2ccc(-c3cc(Cl)c(O)c(Cl)c3)nc2c1NC1CCC(CN(C)C)CC1` (stereo not given), the Potency result is “inactive”. Consider `COc1ccc(C)c2sc(NC(=O)c3ccncc3)nc12`, for which the Potency is 0.849 µM (active). Consider `CCNC(=O)[C@H]1O[C@H](n2cnc3c(NCC(c4ccccc4)c4ccccc4)nc(C(=O)NCCNC(=O)NC4CCN(c5ccccn5)CC4)nc32)[C@H](O)[C@@H]1O`, for which the Potency is 3.79 µM (active).

As for `CCOC(=O)[C@H](CCc1ccccc1)CC1(C(=O)N[C@H]2CCc3ccccc3N(CC(=O)O)C2=O)CCCC1`, the Potency result is “inactive”. `O=C(Nc1ccc(Br)cc1)c1cc(Br)c(Br)s1`: the Potency was 21.3 µM (active). For the compound `CNC(=O)O[C@H]1COc2ccc(N3CCN(C4COC4)CC3)cc2[C@@H]1NC(=O)c1ccc(F)cc1`, the Potency result was “inactive”. Take `Cc1cc(C)cc(NC(=O)Cc2ccc(OC(C)(C)C(=O)O)cc2)c1`: the Potency result is “inactive”. As to `c1ccc(C(OC2CCN(CCCc3nn[nH]n3)CC2)c2ccccc2)cc1`, the Potency entry is “inactive”. In the case of `CN(C)c1cccc(-c2c3c(=O)n(-c4ccccc4Cl)[nH]c3cc(=O)n2C)c1`, the Potency was 5.35 µM (active).

As to `CCOC(=O)c1c(C)nn(-c2cccc([N+](=O)[O-])c2)c1C`, the Potency was 1.07 µM (active). As for `O=C(NC[C@H](O)CN1CCc2ccccc2C1)c1cc(NC2COC2)ncn1`, the entry is “inactive”. In the case of `CCOc1ccc(C(Nc2ccccn2)c2ccc3ccc(C)nc3c2O)cc1C` (stereo not given) it was 4.77 µM (active); in that of `O=C1C[C@@H](c2ccc(O)cc2)Oc2cc(O)ccc21`, 12 µM (active); in that of `COc1cccc(-n2nc(C(=O)O)cc2-c2ccc(C3CCCCC3)c(Cl)c2)c1`, “inactive”.

With `COc1ccc([C@@H]2N[C@H](C(=O)O)Cc3c2[nH]c2ccccc32)cc1CN1CCN(c2ccccc2F)CC1`, the Potency result is “inactive”.

`CC(C)N(C[C@H]1O[C@@H](n2cnc3c(N)ncnc32)[C@H](O)[C@@H]1O)C1CC(CCc2nc3ccc(C(C)(C)C)cc3[nH]2)C1` (stereo not given in full): the Potency entry was “inactive”. As for `Cc1c(C)c2c(c(C)c1O)CC[C@@](C)(CCC[C@H](C)CCC[C@H](C)CCCC(C)C)O2`, the entry is “inactive”; as for `NS(=O)(=O)OC[C@@H]1C[C@@H](n2ccc3c(N[C@H]4CCc5ccccc54)ncnc32)C[C@@H]1O`, 21.3 µM (active). In the case of `CCOC(=O)c1ccc(N(C)c2csc(-c3ccccc3)n2)cc1`, the Potency is 0.674 µM (active). `Nc1ncnc2c1ncn2[C@H]1CCCO1`: the Potency entry was “inactive”.

With `CCC(CC)n1ccc2c(C(=O)NCc3c(C)cc(C)[nH]c3=O)cc(C#N)cc21`, the Potency is 4.77 µM (active). `CCC(=O)NS(=O)(=O)c1ccc(-c2c(-c3ccccc3)noc2C)cc1`: the Potency is 6.74 µM (active). For the compound `N#Cc1ccc2[nH]c(O)c(-c3ccc(CN4CCOCC4)cn3)c2c1`, the Potency result is “inactive and 16.9 µM (active)”. As for `CC(=O)N1CCN(NC(=O)c2ccc(F)cc2)CC1`, the entry is “inactive”; as for `COC(=O)[C@H](CC1C=NC=N1)NCC12CC3CC(CC(C3)C1)C2` (stereo not given in full), “inactive”. `O=C(c1ccc(C#Cc2cccc(F)c2)cn1)N1CC2CC2C1` (stereo not given): the Potency was 23.9 µM (active). As for `O=C(/C=C/c1c(C(=O)O)[nH]c2cc(Cl)cc(Cl)c12)Nc1ccccc1`, the figure is 21.3 µM (active); as for `C[C@@H](Nc1cc(NS(=O)(=O)N2CCC2)nc(SCc2cccc(F)c2F)n1)[C@@H](O)CO`, “inactive”. Consider `CC1(C)CCC(C)(C)c2cc([C@@H](O)C(=O)Nc3ccc(C(=O)O)cc3F)ccc21`, for which the Potency is 13.5 µM (active).

Regarding `COCCCNCC1COc2ccccc2O1` (stereo not given), the Potency result was “inactive”. For `CO[C@@H](Cc1ccc(OCCc2nc(-c3ccccc3)oc2C)c2ccsc12)C(=O)O`, the Potency is 26.8 µM (active). Take `CC(=O)OC(C)OC(=O)C(C)c1ccc(-c2ccccc2)c(F)c1` (stereo not given): the Potency is 9.77 µM (active). For the compound `O=c1ccn([C@@H]2O[C@H](CO)[C@@H](O)[C@H]2O)c(=O)[nH]1`, the Potency result was “inactive”. Take `CC1(C)C(=O)C(C)(C)c2cc(C(=O)Nc3ccc(C(=O)O)cc3)ccc21`: the Potency result is “inactive”. For `C[C@H]1CN(C[C@H](Cc2ccccc2)C(=O)NCC(=O)O)CC[C@@]1(C)c1cccc(O)c1`, the Potency result is “inactive”. In the case of `OCC(S)CS` (stereo not given) it was 2.68 µM (active).

On to `COc1cc(N2CCC(O)CC2)ccc1Nc1cc(Nc2ccccc2S(=O)(=O)C(C)C)c2cc[nH]c2n1`, for which the Potency is 6.61 µM (active). On to `O=S(=O)(NC1CCNCC1)c1cc(S(=O)(=O)c2ccccc2)ccc1C(F)(F)F`, for which the Potency result is “inactive”.
